Measurements taken from PubChem BioAssay (Tox21).
Several values for one entry are separate records, joined by “and”; a condition that tells them apart may be missing. Equal entries are not always repeated. Records with an inconclusive call do not appear. More than one record can exist for a structure, and the calls need not agree. Activity calls are given as the source filed them. Unless noted, calls follow the shape of the dose curve; as a rule, active = well fitted curve in the direction sought with a large enough effect in the repeat runs; inconclusive = weak or mixed curves; inactive = no such curve, though single readings can be large; an effect the other way counts as inactive or inconclusive.

What was measured:
[1] = qHTS assay to identify small molecule agonists of the sonic hedgehog signaling (Shh) pathway (AID 1259368; calls by dose curve;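 also: NIH/3T3-derived 3T3Gli1-Luc cells carrying a stable Gli1-driven firefly luciferase reporter; series mostly up to about 92 µM; nearly all actives have a fitted effect of over 15% in size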)
Method in brief: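 NIH/3T3-derived 3T3Gli1-Luc cells with stably integrated Gli1-driven firefly luciferase, 2,000 cells/well, compounds added after 4 hr. Incubated 24 hr at 37C, 5% CO2; luminescence read after 30 min with luciferase reagent at room temperature.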

[2] = qHTS assay to identify small molecule antagonists of the sonic hedgehog signaling (Shh) pathway (AID 1259369; calls by dose curve; also: nearly all actives have a fitted effect of over 45% in size; also: potency is read from the fitted curve at half-maximal effect)
Method in brief: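 NIH/3T3-derived Gli1-Luc reporter cells plated 4 h, dosed with compound, then stimulated with conditioned medium for 24 h at 37 C. Firefly luciferase luminescence read after 30 min with detection reagent at room temperature.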

[3] = biological target: Estrogen receptor beta (Homo sapiens) (UniProt Q92731); test: qHTS assay to identify small molecule agonists of the estrogen receptor beta (ER-beta) signaling pathway (AID 1259377; active = well fitted activation curve with a large enough effect in the signal ratio in the repeat runs, not every such curve was filed as active; the % refers to the signal ratio)
Method in brief: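 Beta-lactamase reporter readout: fluorescence of LiveBLAzer B/G FRET substrate after 2 h at room temperature, following 16 h compound treatment of ER-beta-UAS-bla HEK293T cells at 37C in 2% charcoal-stripped FBS medium.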

[4] = biological target: Estrogen receptor beta (Homo sapiens) (UniProt Q92731); test: qHTS assay to identify small molecule antagonists of the estrogen receptor beta (ER-beta) signaling pathway (AID 1259378; active = well fitted inhibition curve with a large enough effect in the signal ratio in the repeat runs, not every such curve was filed as active; the % refers to the signal ratio)
Method in brief: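 Antagonist mode: compounds added to beta-lactamase reporter HEK293T ER-beta-UAS cells stimulated with E2 (1nM final), 16 hr at 37C. LiveBLAzer B/G FRET substrate, 2 hours room temperature, fluorescence read-out.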

[5] = qHTS assay to identify small molecule agonists of the androgen receptor (AR) signaling pathway in the presence of an antagonist - cell viability counter screen (AID 1259379); also: nearly all actives have a fitted effect of over 25% in size; also: potency is read from the fitted curve at half-maximal effect
Method in brief: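 MDA-kb2 cells (MMTV-luciferase, AR/GR), 3,000/well, 5 h attachment, then 3.0 µM nilutamide (final) and compounds at 15 concentrations. Viability by CellTiter-Fluor fluorescence after 16 h at 37 °C, 0% CO2, in the reporter wells.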

[6] = qHTS assay to identify small molecule agonists of the estrogen receptor beta (ER-beta) signaling pathway - cell viability counter screen (AID 1259380); also: nearly all actives have a fitted effect of over 30% in size
Method in brief: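 ER-beta-UAS-bla HEK293T cells in medium with 2% charcoal-stripped FBS, pre-incubated 6 hr, then treated 16 hr at 37C. Cytotoxicity read in the same wells by CellTiter-Glo luminescence after 30 min at room temperature.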

[7] = qHTS assay to identify small molecule antagonists of the estrogen receptor beta (ER-beta) signaling pathway - cell viability counter screen (AID 1259382);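 also: HEK293T cells carrying ER-beta-UAS-bla reporter stimulated with estradiol; series mostly up to about 92 µM; nearly all actives have a fitted effect of over 55% in size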
Method in brief: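 ER-beta-UAS-bla HEK293T cells in 2% charcoal-stripped FBS medium, treated with compound plus 1 nM 17-beta-estradiol for 16 h at 37C. Viability read by CellTiter-Glo luminescence after 30 min at room temperature in the same wells.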

[8] = qHTS assay to identify small molecule agonists or antagonists of the thyroid stimulating hormone receptor (TSHR) signaling pathway - wild type cell line counter screen (AID 1259384; calls by dose curve)
Method in brief: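 Counter screen in untransfected Hek293: compounds (15-point titration, triplicate) plus phosphodiesterase inhibitor Ro20-1724 added after 18 h plating; 30 min RT. Intracellular cAMP via competitive d2/cryptate immunoassay, 1 h incubation.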

[9] = biological target: Thyrotropin receptor (Homo sapiens) (UniProt P16473); test: qHTS assay to identify small molecule antagonists of the thyroid stimulating hormone receptor (TSHR) signaling pathway (AID 1259385; calls by dose curve; also: nearly all actives have a fitted effect of over 20% in size)
Method in brief: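 Antagonist mode: compound-treated TSHR-expressing HEK293 cells were stimulated with 1.5 ng/mL TSH (final) in presence of Ro20-1724 for 30 min at RT. HTRF cAMP detection after 1 h; each compound tested at 15 concentrations, triplicate.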

[10] = qHTS assay to identify small molecule agonists of the estrogen receptor alpha (ER-alpha) signaling pathway in the presence of an antagonist - cell viability counter screen (AID 1259386);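 also: cells exposed to compounds for 22 h at 37 °C before the viability read; nearly all actives have a fitted effect of over 30% in size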; also: potency is read from the fitted curve at half-maximal effect
Method in brief: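 Cell viability in VM7Luc4E2 cells (endogenous full-length ER-alpha) measured by CellTiter-Fluor fluorescence in the same wells as the luciferase screen. Cells pre-cultured 5 days in charcoal-stripped serum, then treated 22 h with compounds at 15 concentrations plus 10.0nM ICI-182,780.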

[11] = biological target: Progesterone receptor (Homo sapiens) (UniProt P06401); test: qHTS assay to identify small molecule agonists of the progesterone receptor (PR) signaling pathway (AID 1346784; calls by dose curve; also: nearly all actives have a fitted effect of over 30% in size)
Method in brief: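 HEK 293T PR-UAS-bla reporter cells, 2% charcoal-stripped FBS; 6 hr settle at 37C/5% CO2, compound (DMSO) 16 hr, LiveBLAzer B/G FRET substrate 2 hr RT, fluorescence intensity read.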

[12] = biological target: Progesterone receptor (Homo sapiens) (UniProt P06401); test: qHTS assay to identify small molecule antagonists of the progesterone receptor (PR) signaling pathway (AID 1346795; active = well fitted inhibition curve with a large enough effect in the signal ratio in the repeat runs, not every such curve was filed as active; the % refers to the signal ratio; also: potency is read from the fitted curve at half-maximal effect)
Method in brief: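 Beta-lactamase reporter, HEK293T PR-UAS-bla line; 2% charcoal-stripped FBS; 6 hr pre-incubation, 37C/5% CO2. Compound + R5020 1 nM final, 16 hr. LiveBLAzer B/G FRET substrate, 2 hr RT; fluorescence intensity read.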

[13] = qHTS assay to identify small molecule antagonists of the progesterone receptor (PR) signaling pathway - cell viability counter screen (AID 1346798); also: series mostly up to about 92 µM; nearly all actives have a fitted effect of over 50% in size
Method in brief: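 Luminescence readout (CellTiter-Glo, 30 min, RT) of viability in PR-UAS-bla HEK293T cells exposed to compound and R5020 agonist for 16 hr at 37C, 5% CO2; run in the same wells as the beta-lactamase reporter read.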

[14] = qHTS assay to identify small molecule agonists of the progesterone receptor (PR) signaling pathway - cell viability counter screen (AID 1346799; calls by dose curve; also: nearly all actives have a fitted effect of over 45% in size)
Method in brief: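 HEK293T PR-UAS-bla, 3,000 cells/well, 2% charcoal-stripped FBS; 6 h settle, compound 16 h at 37C/5% CO2; LiveBLAzer 2 h RT, then CellTiter-Glo 30 min RT, luminescence read.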

[15] = qHTS assay to identify small molecule antagonists of the TGF-beta/Smad signaling pathway - cell viability counter screen (AID 1346824); also: nearly all actives have a fitted effect of over 50% in size
Method in brief: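 Cytotoxicity counter-screen run in the same wells as the beta-lactamase Smad reporter read: CellTiter-Glo luminescence after 30 min at room temperature. HEK 293T SBE-bla cells had 5 hr compound exposure at 37 C with TGF-beta1 (0.25 ng/mL stock).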

[16] = qHTS assay to identify small molecule agonists of the TGF-beta/Smad signaling pathway - cell viability counter screen (AID 1346829); also: top concentration of the series differs between compounds; nearly all actives have a fitted effect of over 45% in size
Method in brief: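 Here the cytotoxicity of library compounds is measured in SBE-bla HEK 293T cells treated for 5 hr, using CellTiter-Glo added to wells already read for the beta-lactamase reporter.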

[17] = qHTS assay to identify small molecule agonists of the TGF-beta/Smad signaling pathway (AID 1346859; active = well fitted activation curve with a large enough effect in the signal ratio in the repeat runs, not every such curve was filed as active; the % refers to the signal ratio; also: series mostly up to about 77 µM)
Method in brief: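 Read-out: fluorescence at 460 and 530 nm (405 nm excitation) after a 2 hr room-temperature incubation with beta-lactamase FRET substrate. SBE-bla HEK 293T cells had been treated with test compounds for 5 hr at 37 C.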

[18] = biological target: Thyrotropin-releasing hormone receptor (Homo sapiens) (UniProt P34981); test: qHTS assay to identify small molecule antagonists of the thyrotropin-releasing hormone receptor (TRHR) signaling pathway (AID 1346877; active = well fitted inhibition curve with a large enough effect in the repeat runs, not every such curve was filed as active; also: series mostly up to about 51 µM)
Method in brief: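 TRHR-expressing HEK293 cells loaded with calcium dye for 2 h at 37 C; compounds pre-incubated 5 min at room temperature before TRH challenge at 1 nM final. Intracellular calcium fluorescence read kinetically for 3 min; 15 concentrations in triplicate.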

[19] = biological target: Estrogen receptor (Homo sapiens) (UniProt P03372); test: qHTS assay to identify small molecule agonists of the estrogen receptor alpha (ER-alpha) signaling pathway in the presence of an antagonist (AID 1259383; calls by dose curve; also: top concentration of the series differs between compounds; nearly all actives have a fitted effect of over 15% in size)
Method in brief: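 VM7Luc4E2 cells express endogenous full-length ER-alpha with an ERE-luciferase reporter and were hormone-deprived for 5 days. Compounds at 15 concentrations were added with 10.0nM ICI-182,780 for 22hr at 37C. Luminescence was read with ONE-Glo.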

[20] = biological target: Androgen receptor (Homo sapiens) (UniProt P10275); test: qHTS assay to identify small molecule agonists of the androgen receptor (AR) signaling pathway in the presence of an antagonist (AID 1259381; calls by dose curve; also: nearly all actives have a fitted effect of over 15% in size)
Method in brief: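 MDA-kb2 cells carrying MMTV-luciferase (AR/GR responsive), 3,000 cells/well, co-treated with 3.0 uM nilutamide final. Compounds at 15 concentrations, 16 hr at 37C without CO2. Luciferase luminescence read after 30 min with ONE-Glo.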

Measured: Potency

Sequence of Thyrotropin-releasing hormone receptor (Homo sapiens) (P34981 whole entry, looked up): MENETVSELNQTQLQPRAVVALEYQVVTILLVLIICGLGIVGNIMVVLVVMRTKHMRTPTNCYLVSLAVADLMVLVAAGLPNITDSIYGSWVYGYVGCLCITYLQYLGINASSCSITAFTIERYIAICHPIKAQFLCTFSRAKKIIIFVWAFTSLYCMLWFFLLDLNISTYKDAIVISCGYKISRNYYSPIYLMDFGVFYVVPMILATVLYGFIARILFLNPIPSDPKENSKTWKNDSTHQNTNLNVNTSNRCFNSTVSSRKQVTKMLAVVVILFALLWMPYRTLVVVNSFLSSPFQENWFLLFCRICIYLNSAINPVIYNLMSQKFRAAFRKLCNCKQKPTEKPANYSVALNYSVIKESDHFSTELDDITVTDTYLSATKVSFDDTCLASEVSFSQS
Sequence of Androgen receptor (Homo sapiens) (P10275 whole entry, looked up): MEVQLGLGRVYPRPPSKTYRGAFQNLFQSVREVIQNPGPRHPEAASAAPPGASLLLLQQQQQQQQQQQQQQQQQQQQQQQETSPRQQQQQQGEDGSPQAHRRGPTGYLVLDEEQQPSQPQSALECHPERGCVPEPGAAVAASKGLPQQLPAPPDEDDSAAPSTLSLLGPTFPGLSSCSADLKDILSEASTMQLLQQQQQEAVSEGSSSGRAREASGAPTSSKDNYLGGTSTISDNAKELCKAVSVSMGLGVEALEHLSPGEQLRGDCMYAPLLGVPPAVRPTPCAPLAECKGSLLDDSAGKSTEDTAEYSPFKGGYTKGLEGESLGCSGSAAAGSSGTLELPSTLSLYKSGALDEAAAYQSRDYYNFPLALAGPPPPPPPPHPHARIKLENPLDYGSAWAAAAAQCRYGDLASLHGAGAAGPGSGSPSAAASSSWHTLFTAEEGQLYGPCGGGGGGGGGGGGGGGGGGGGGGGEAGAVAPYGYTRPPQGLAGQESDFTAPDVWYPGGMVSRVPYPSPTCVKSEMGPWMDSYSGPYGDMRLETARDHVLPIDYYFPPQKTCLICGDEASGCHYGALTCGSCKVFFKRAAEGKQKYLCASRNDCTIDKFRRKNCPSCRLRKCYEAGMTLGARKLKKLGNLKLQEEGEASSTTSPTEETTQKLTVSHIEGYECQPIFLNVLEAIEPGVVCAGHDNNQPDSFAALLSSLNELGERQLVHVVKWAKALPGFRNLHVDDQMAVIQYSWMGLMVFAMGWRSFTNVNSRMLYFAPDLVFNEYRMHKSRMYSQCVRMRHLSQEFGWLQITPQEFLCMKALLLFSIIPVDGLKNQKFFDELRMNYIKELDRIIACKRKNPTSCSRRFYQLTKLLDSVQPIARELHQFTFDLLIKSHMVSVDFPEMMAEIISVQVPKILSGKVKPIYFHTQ
Sequence of Progesterone receptor (Homo sapiens) (P06401 whole entry, looked up): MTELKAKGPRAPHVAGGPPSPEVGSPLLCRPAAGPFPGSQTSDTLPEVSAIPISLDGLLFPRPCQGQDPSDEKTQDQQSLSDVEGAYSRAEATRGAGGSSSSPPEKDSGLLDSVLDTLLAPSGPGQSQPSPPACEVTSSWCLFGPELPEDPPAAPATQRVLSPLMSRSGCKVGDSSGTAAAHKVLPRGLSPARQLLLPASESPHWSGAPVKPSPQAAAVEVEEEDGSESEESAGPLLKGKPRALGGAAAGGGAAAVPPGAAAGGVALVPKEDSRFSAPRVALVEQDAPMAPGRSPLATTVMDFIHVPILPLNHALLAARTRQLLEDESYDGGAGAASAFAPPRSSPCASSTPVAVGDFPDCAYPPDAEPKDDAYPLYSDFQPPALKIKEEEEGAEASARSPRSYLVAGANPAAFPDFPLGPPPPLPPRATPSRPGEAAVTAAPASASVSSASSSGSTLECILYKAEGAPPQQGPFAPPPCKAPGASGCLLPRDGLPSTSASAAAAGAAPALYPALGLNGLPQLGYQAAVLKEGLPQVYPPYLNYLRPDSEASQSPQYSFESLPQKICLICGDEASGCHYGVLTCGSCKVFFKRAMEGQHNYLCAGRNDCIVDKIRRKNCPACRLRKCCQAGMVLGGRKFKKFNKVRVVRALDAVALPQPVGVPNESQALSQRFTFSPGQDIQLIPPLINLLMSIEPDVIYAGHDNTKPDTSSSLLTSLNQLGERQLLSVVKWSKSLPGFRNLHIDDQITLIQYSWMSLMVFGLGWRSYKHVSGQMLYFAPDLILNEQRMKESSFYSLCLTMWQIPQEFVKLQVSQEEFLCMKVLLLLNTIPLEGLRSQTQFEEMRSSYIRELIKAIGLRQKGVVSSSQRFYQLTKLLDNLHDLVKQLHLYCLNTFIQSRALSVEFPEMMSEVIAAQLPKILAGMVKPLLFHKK
Sequence of Estrogen receptor beta (Homo sapiens) (Q92731 whole entry, looked up): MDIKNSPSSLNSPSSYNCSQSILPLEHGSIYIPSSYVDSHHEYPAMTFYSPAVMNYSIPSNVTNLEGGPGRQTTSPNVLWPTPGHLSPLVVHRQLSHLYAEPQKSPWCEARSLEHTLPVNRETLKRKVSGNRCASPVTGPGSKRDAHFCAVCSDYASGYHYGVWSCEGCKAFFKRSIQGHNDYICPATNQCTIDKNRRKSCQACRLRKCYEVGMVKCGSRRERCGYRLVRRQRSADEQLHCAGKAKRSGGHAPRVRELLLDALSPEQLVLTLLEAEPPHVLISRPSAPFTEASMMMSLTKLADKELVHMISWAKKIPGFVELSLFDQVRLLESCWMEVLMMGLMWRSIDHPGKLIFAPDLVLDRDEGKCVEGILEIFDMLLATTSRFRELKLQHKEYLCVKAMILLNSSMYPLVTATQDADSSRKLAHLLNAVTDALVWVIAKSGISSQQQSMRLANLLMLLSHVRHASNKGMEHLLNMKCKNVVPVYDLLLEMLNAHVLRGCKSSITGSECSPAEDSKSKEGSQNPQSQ
Sequence of Thyrotropin receptor (Homo sapiens) (P16473 whole entry, looked up): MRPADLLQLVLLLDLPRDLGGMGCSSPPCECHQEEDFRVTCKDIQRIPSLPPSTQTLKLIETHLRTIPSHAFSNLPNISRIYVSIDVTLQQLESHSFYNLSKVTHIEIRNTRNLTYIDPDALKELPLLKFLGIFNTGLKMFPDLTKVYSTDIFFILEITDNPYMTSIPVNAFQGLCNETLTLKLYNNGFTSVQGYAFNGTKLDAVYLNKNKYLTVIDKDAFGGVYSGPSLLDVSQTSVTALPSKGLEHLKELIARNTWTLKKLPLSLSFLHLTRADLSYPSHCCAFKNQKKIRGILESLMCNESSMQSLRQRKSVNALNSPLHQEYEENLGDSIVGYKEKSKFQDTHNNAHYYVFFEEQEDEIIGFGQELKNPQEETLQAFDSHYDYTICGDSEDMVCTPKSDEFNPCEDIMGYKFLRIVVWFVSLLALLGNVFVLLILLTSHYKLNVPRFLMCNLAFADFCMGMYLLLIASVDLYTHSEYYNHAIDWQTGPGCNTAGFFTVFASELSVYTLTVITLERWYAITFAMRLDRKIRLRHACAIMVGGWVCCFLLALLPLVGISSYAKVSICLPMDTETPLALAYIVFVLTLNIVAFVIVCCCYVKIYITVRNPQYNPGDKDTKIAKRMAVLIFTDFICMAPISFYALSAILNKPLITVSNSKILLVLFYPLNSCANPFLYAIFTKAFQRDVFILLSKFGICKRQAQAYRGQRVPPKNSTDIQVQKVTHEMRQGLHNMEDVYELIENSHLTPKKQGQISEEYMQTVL
Sequence of Estrogen receptor (Homo sapiens) (P03372 whole entry, looked up): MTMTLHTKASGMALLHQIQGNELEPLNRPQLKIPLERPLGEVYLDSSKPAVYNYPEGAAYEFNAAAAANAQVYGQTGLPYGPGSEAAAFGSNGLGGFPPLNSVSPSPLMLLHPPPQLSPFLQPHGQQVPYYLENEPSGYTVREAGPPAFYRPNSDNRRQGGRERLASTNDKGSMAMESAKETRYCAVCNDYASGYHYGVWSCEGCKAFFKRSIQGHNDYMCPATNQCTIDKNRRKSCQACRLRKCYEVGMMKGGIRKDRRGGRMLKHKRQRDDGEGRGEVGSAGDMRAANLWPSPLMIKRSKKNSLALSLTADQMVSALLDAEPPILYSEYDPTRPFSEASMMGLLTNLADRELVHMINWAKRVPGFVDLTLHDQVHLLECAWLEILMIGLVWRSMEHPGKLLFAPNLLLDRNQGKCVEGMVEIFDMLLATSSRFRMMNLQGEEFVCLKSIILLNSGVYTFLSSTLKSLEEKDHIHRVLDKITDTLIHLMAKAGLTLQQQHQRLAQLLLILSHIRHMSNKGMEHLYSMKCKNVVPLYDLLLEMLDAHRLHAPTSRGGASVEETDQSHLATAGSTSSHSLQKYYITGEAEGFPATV

Clc1ccc(Cl)c(Cl)c1Cl
not listed: [19] | [20]
inactive: all other assays above

CN(CCOc1ccc(CC2SC(=O)NC2=O)cc1)c1ccccn1 (stereo unspecified)
48.3 µM (active) and inactive: [12]
not listed: [6] | [7] | [18] | [20]
inactive: all other assays above

CCCCCC/C=C/CCCCCCCC(=O)O
not listed: [20]
inactive: all other assays above

O=[N+]([O-])c1cc(N(CCO)CCO)ccc1NCCO
active: [5] 54.4 µM and 30.6 µM | [10] 34.3 µM and 27.3 µM
not listed: [4] | [8] | [9] | [18]
inactive: all other assays above

CCOC(=O)[C@H](CCc1ccccc1)N[C@@H](C)C(=O)N1Cc2ccccc2C[C@H]1C(=O)O
inactive and 16.8 µM (active): [2]
not listed: [8] | [9] | [12] | [18] | [20]
inactive: all other assays above

CC(C)(C)C1CCC(O)CC1 (stereo unspecified)
not listed: [20]
inactive: all other assays above

NCCc1ccc(O)c(O)c1
54.6 µM (active) and inactive: [5]
active: [2] 0.866 µM
27.4 µM (active) and inactive: [10]
not listed: [8] | [9] | [20]
inactive: all other assays above

NS(=O)(=O)c1cc2c(cc1Cl)NC=NS2(=O)=O
not listed: [7] | [20]
inactive: all other assays above

C=CC(=O)OCCCCCCCC(C)C
inactive: all assays above

O=C1O[C@H](CO)[C@@H](O)[C@H](O)[C@H]1O
not listed: [20]
inactive: all other assays above

OC1CCCC1
not listed: [7] | [20]
inactive: all other assays above

CC(C)(CO)COC(=O)C(C)(C)CO
inactive: all assays above

Nc1nc2ncc(CNc3ccc(C(=O)N[C@@H](CCC(=O)O)C(=O)O)cc3)nc2c(=O)[nH]1
not listed: [18] | [19]
inactive: all other assays above

Oc1ccc2ccccc2c1N=Nc1ccccc1
active: [5] 21.7 µM and 27.3 µM | [10] 21.7 µM and 19.3 µM | [12] 24.3 µM
not listed: [6] | [20]
inactive: all other assays above
